According to PubChem BioAssay (EPA / NIEHS):
Inconclusive results are not listed. Activity calls are given as the source filed them. The calls were made as follows: active = hit-call score of the fitted dose curve at least 0.9, where 1 is the maximum; inconclusive = response in the unintended direction; inactive = score below 0.9.

Tests used:
[1] = TOX21_p53_BLA_p2_viability: Viability Assessment in the Tox21 HCT-116 p53 Agonism Beta-lactamase Assay, Phase 2 (AID 2283591);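 also: actives lower the ATP signal meaning cytotoxicity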
Method in brief: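 HCT116 p53-bla cells, 4000/well, dosed after 5 h plating (217-fold dilution of DMSO stocks) and incubated 16 h at 37C. Viability taken as cellular ATP by CellTiter-Glo luminescence after 30 min RT; signal loss marks cytotoxicity.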

[2] = molecular target: Cellular tumor antigen p53 (Homo sapiens) (UniProt P04637); assay: TOX21_p53_BLA_p2_ratio: Tox21 HCT-116 p53 Agonism Beta-lactamase Assay, Ratio, Phase 2 (AID 2283592)
Chain of Cellular tumor antigen p53 (Homo sapiens) (P04637 whole entry, looked up): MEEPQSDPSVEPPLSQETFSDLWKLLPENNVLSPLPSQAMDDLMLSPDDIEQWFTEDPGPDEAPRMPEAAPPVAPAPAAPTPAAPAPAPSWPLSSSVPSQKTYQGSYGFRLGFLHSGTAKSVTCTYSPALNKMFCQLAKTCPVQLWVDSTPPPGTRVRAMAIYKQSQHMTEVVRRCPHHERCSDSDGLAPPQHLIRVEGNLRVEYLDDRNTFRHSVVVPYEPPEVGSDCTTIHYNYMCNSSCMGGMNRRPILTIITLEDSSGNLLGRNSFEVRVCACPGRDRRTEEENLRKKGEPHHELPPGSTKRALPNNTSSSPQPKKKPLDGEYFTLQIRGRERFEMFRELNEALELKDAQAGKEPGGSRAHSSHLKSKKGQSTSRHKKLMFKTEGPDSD
Method in brief: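 An inducible beta-lactamase reporter in HCT116 cells signals p53 pathway activation. After 16 h chemical exposure at 37C, cells load CCF4-AM substrate for 2 h at room temperature; activity is the cleaved/uncleaved emission ratio relative to DMSO.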

[3] = TOX21_p53_BLA_p3_viability: Viability Assessment in the Tox21 HCT-116 p53 Agonism Beta-lactamase Assay, Phase 3 (AID 2283593);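 also: cells exposed to compound for 16 h before reading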
Method in brief: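 HCT116 cells, 4000/well, dosed 5 h after plating by pin transfer (217-fold dilution from DMSO stock) and incubated 16 h at 37C, 5% CO2. Viability read as ATP luminescence with CellTiter-Glo after 30 min at room temperature.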

[4] = molecular target: Cellular tumor antigen p53 (Homo sapiens) (UniProt P04637); assay: TOX21_p53_BLA_p3_ratio: Tox21 HCT-116 p53 Agonism Beta-lactamase Assay, Ratio, Phase 3 (AID 2283596)
Method in brief: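 HCT116 p53-bla cells (4000/well) given compound in DMSO (217-fold dilution) after 5 h, incubated 16 h at 37C. CCF4-AM substrate 2 h at room temperature; 460/530 nm emission ratio, gain fitted against DMSO.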

[5] = TOX21_p53_BLA_p4_viability: Viability Assessment in the Tox21 HCT-116 p53 Agonism Beta-lactamase Assay, Phase 4 (AID 2283597);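 also: hits lower the luminescence signal meaning cytotoxicity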
Method in brief: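 Compound exposure of HCT116 cells lasts 16 h at 37C, 5% CO2, with DMSO stocks diluted 217-fold. Cellular ATP is then quantified by CellTiter-Glo luminescence after 30 min at room temperature.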

[6] = molecular target: Cellular tumor antigen p53 (Homo sapiens) (UniProt P04637); assay: TOX21_p53_BLA_p5_ratio: Tox21 HCT-116 p53 Agonism Beta-lactamase Assay, Ratio, Phase 5 (AID 2283599)
Method in brief: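 HCT-116 p53-bla cells (4000/well) plated 5 h, dosed with compound (217-fold DMSO dilution) for 16 h at 37 C; CCF4-AM substrate 2 h at room temperature. Activity is the 460/530 nm emission ratio (405 nm excitation), fitted in gain-of-signal direction versus DMSO.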

[7] = molecular target: Cellular tumor antigen p53 (Homo sapiens) (UniProt P04637); assay: TOX21_p53_BLA_p4_ratio: Tox21 HCT-116 p53 Agonism Beta-lactamase Assay, Ratio, Phase 4 (AID 2283601)
Method in brief: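 HCT-116 p53 beta-lactamase reporter cells (4000/well) preincubated 5 h, then compound (217-fold dilution of DMSO stock) for 16 h at 37C. CCF4-AM substrate added 2 h at room temperature; 460/530 nm emission ratio fitted upward versus DMSO.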

Measured: AC50

CN1C[C@H](C(=O)N[C@]2(C)O[C@@]3(O)[C@@H]4CCCN4C(=O)[C@H](Cc4ccccc4)N3C2=O)C[C@@H]2c3cccc4[nH]cc(c34)C[C@H]21
inactive: [1] | [2] | [3] | [4] | [5] | [6] | [7]

CC(C)(S)C(=O)N[C@@H](CS)C(=O)O
inactive: [1] | [2] | [3] | [4] | [5] | [6] | [7]

CCC(Oc1ccccc1)C(=O)N[C@@H]1C(=O)N2[C@@H]1SC(C)(C)[C@@H]2C(=O)O (stereo not given in full)
inactive: [1] | [2] | [3] | [4] | [5] | [6] | [7]

C1COC(NC(C2CC2)C2CC2)=N1
inactive: [1] | [2] | [3] | [4] | [5] | [6]
active: [7] 39.6 µM

O=C1CCC(c2ccccc2)(C2CCN(Cc3ccccc3)CC2)C(=O)N1 (stereo not given)
inactive: [1] | [2] | [3] | [4] | [5] | [6] | [7]

O=C1C(=Cc2cccs2)CCCC1=Cc1cccs1
inactive: [1] | [2] | [3] | [4] | [5] | [6] | [7]

CNC(=O)c1ccccc1Sc1ccc2c(/C=C/c3ccccn3)n[nH]c2c1
inactive: [1] | [3] | [5]
active: [2] 0.922 µM | [4] 1.02 µM | [6] 0.894 µM | [7] 0.738 µM

Cc1cc(Nc2ccc(O)cc2)ccc1N
inactive: [1] | [2] | [5] | [6] | [7]
active: [3] 46.7 µM | [4] 41.2 µM

CCCC1C(CC)=CC(CC)=CN1c1ccccc1 (stereo not given)
inactive: [1] | [2] | [3] | [4] | [5] | [6] | [7]

Cc1ccsc1/C=C/C1=NCCCN1C
inactive: [1] | [2] | [3] | [4] | [5] | [6] | [7]

O=C(O)C(=O)Nc1cccc(-c2nn[nH]n2)c1
inactive: [1] | [2] | [3] | [4] | [5] | [6] | [7]

O=C(C=Cc1ccc(O)c(O)c1)O[C@@H]1C[C@@](OC(=O)C=Cc2ccc(O)c(O)c2)(C(=O)O)C[C@@H](O)[C@@H]1O
inactive: [1] | [2] | [3] | [4] | [5] | [6] | [7]

Cn1cc(NC(=O)c2cc(NC(=O)c3cc(NC=O)cn3C)cn2C)cc1C(=O)NCCC(=N)N
inactive: [1] | [2] | [3] | [4] | [5] | [6] | [7]

N[C@@H](COP(=O)(O)O)C(=O)O
inactive: [1] | [2] | [3] | [4] | [5] | [6] | [7]

Cc1cc(CC(C)CC(C)(C)C)n(O)c(=O)c1 (stereo not given) (tested in a mixture with another compound)
active: [3] 43.5 µM | [5] 34.1 µM | [6] 36.1 µM | [7] 33 µM
inactive: [1] | [2] | [4]

CCCCCC[C@@H](CCC)C(=O)O
inactive: [1] | [2] | [3] | [4] | [5] | [6] | [7]

C[C@@H]1C[C@H]2O[C@@]3(O[C@@H]2C(C)(C)O)[C@H](O)[C@@]2(C)[C@@H]4CC[C@H]5C(C)(C)[C@@H](O[C@@H]6OC[C@@H](O)[C@H](O)[C@H]6O)CC[C@@]56C[C@@]46CC[C@]2(C)[C@@H]13
inactive: [1] | [2] | [3] | [4] | [5] | [6] | [7]

O=Cc1cc2ccccc2o1
inactive: [1] | [2] | [3] | [4] | [5] | [6] | [7]

COc1cc(/C=C/c2ccccc2)oc(=O)c1
inactive: [1] | [2] | [3] | [4] | [5] | [6] | [7]

CC(C)(C)OC(=O)c1cccc(N)c1
inactive: [1] | [2] | [3] | [4] | [5] | [6] | [7]

CN(C)CCCCl
inactive: [1] | [2] | [3] | [4] | [5] | [6] | [7]

O=C(O)c1cc(-c2ccc(F)cc2F)ccc1O
inactive: [1] | [2] | [3] | [4] | [5] | [6] | [7]

Cc1ccc2c(Br)cc(Br)c(O)c2n1
active: [2] 40.4 µM | [5] 16.8 µM | [7] 43 µM
inactive: [1] | [3] | [4] | [6]

Cc1cc(C)c(N)c(Cl)c1
inactive: [1] | [2] | [3] | [4] | [5] | [6] | [7]

CCOC(=O)[C@H](CCc1ccccc1)N[C@@H](C)C(=O)N1[C@H](C(=O)O)C[C@@H]2CCC[C@@H]21
inactive: [1] | [2] | [3] | [4] | [5] | [6] | [7]
